Experimental data published in PubChem BioAssay.
A number with no mark means an inactive call. For some of these results: Results with a measured potency or affinity are listed apart. Calls of active or inactive are those of the source. Unless noted, no rule for the calls is given here.

Experiments:
[1] = antimalarial activity against Dd2 strain (AID 2302;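 active = growth inhibition above 50% at the single 2 µM test dose, taken to imply half-maximal potency below 2 µM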;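 also: 0% = DMSO untreated growth and 100% = chloroquine plus artemisinin killed control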); conditions: P. falciparum Dd2 in RBCs, LDH growth readout, 72 h; at 2 µM; hits give high values
[2] = human hepatoma cell viability loss – ATP luminescence, cytotoxicity control for P. falciparum antimalarial project, primary screen (AID 2303;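 active = inhibition above 50%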;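 also: 0% = DMSO wells and 100% = digitonin-killed cells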); conditions: HepG2 viability, 24-48 h, at 10 µM, hits give high values
[3] = target: L-lactate dehydrogenase (Plasmodium falciparum (isolate CDC / Honduras)) (UniProt Q27743); assay: PfLDH activity inhibition – cell lysate, 3D7 strain, counter-screen for P. falciparum growth inhibition project (AID 2304);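 also: 0% = vehicle and 100% = reference inhibitor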; conditions: P. falciparum 3D7 crude extract, LDH APAD/NBT absorbance; at 2 µM; hits give high values
Sequence of L-lactate dehydrogenase (Plasmodium falciparum (isolate CDC / Honduras)) (Q27743 whole entry, looked up): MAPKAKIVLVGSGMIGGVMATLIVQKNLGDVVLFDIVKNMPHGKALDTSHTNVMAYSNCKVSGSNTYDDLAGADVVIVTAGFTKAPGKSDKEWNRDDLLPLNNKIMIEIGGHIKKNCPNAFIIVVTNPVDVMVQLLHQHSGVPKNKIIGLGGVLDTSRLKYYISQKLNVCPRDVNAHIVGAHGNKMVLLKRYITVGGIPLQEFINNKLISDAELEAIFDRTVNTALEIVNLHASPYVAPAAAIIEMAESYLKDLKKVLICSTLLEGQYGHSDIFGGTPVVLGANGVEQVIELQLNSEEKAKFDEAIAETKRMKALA

[4] = inhibition of 3D7 malaria parasite growth – strain 3D7 (AID 2306);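 also: 0% = DMSO wells and 100% = chloroquine plus artemisinin control wells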; conditions: P. falciparum 3D7 erythrocytic growth, LDH absorbance, 72 h; at 2 µM; hits give high values
[5] = target: Calcium-dependent protein kinase 1 (Plasmodium falciparum (isolate 3D7)) (UniProt P62344); assay: PfCDPK1 kinase inhibitors, biochemical, TCAMS library (AID 1159585; cut-off not given, nearly all actives have IC50 up to about 0.98 µM;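 also: inhibitors leave more ATP so luminescence rises with inhibition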); conditions: recombinant PfCDPK1, Kinase-Glo ATP depletion luminescence
Sequence of Calcium-dependent protein kinase 1 (Plasmodium falciparum (isolate 3D7)) (P62344 whole entry, looked up): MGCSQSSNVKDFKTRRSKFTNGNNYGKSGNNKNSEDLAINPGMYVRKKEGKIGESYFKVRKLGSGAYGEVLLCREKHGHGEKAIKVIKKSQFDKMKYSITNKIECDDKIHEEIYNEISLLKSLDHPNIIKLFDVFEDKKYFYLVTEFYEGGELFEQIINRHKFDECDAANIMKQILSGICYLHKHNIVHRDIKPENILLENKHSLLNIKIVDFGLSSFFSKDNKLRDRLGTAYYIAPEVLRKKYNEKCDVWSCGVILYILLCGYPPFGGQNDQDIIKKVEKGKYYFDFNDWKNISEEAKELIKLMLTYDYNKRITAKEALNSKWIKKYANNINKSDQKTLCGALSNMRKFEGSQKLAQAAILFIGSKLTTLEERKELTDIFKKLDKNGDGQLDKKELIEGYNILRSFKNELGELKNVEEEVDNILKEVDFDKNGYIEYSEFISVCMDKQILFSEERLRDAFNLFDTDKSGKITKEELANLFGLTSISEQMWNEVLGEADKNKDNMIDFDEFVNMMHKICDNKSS

[6] = target: Plasmodium falciparum protein kinase 6 (PK6, PF3D7_1337100) (UniProt Q8IDW1); assay: PfPK6 kinase inhibitors, biochemical, TCAMS library (AID 1159586); conditions: recombinant PfPK6, Kinase-Glo ATP depletion luminescence
Sequence of Plasmodium falciparum protein kinase 6 (PK6, PF3D7_1337100) (Q8IDW1 1-305): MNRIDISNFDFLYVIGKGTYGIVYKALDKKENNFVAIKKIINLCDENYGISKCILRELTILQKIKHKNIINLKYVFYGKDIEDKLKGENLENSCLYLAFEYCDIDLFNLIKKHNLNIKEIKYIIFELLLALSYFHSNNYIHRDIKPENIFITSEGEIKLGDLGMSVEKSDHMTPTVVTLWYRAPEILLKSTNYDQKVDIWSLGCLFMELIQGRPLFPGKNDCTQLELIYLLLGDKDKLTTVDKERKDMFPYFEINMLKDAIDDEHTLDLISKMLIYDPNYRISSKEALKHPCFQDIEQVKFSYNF

[7] = target: Protein kinase 7 (PK7), Plasmodium falciparum 3D7 (PF3D7_0213400) (UniProt Q7YTF7); assay: inhibition of Plasmodium PK7 catalytic activity – biochemical, TCAMS antimalarial set, Kinase-Glo luminescence (AID 1159587); conditions: recombinant PfPK7, Kinase-Glo ATP depletion luminescence
Sequence of Protein kinase 7 (PK7), Plasmodium falciparum 3D7 (PF3D7_0213400) (Q7YTF7 1-343): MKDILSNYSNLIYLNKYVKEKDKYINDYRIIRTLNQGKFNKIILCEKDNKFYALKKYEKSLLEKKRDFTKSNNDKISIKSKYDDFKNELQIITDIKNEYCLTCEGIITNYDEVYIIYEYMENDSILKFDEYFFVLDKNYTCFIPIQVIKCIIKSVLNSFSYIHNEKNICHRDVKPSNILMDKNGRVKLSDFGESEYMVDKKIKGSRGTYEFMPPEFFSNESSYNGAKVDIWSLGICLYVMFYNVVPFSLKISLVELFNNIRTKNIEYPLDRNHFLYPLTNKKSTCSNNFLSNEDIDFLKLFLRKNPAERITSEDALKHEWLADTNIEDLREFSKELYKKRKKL

[8] = target: Calcium-dependent protein kinase 4 (Plasmodium falciparum (isolate 3D7)) (UniProt Q8IBS5); assay: PfCDPK4 kinase inhibitors, biochemical, TCAMS library (AID 1159588; cut-off not given, nearly all actives have IC50 up to about 0.91 µM); conditions: recombinant PfCDPK4, Kinase-Glo ATP depletion luminescence
Sequence of Calcium-dependent protein kinase 4 (Plasmodium falciparum (isolate 3D7)) (Q8IBS5 whole entry, looked up): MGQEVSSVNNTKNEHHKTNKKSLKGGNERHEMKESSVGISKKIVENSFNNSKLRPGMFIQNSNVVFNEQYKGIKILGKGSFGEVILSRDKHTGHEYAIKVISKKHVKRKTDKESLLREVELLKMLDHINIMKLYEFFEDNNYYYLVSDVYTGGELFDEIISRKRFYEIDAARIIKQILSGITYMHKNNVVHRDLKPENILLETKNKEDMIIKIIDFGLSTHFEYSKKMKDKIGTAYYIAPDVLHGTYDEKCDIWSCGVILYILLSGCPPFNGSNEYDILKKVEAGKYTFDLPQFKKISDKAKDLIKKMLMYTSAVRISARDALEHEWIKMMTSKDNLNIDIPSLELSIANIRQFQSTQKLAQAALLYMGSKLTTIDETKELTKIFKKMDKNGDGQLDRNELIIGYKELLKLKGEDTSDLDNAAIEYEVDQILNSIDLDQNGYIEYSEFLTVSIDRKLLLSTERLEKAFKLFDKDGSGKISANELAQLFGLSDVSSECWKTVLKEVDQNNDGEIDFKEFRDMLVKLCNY

Structure (SMILES) | growth inhibition [1] | inhibition [2] | inhibition [3] | growth inhibition [4] | outcome [5] | outcome [6] | outcome [7] | outcome [8]
CN1CCC(C(=O)N(Cc2ccc(-c3ccc(CNCCc4ccc(S(C)(=O)=O)cc4)cn3)cc2)C2Cc3ccccc3C2)CC1 | 49% | 21% | -2% | 98% (active) | inactive | inactive | inactive | inactive
CN(CCON1C(N)=NC(N)=NC1(C)C)c1ccccc1 | 93% (active) | 64% (active) | 1% | 97% (active) | inactive | inactive | inactive | inactive
O=C(Nc1ccc(-c2cccc(-c3nc4ccccc4[nH]3)c2)cc1)Nc1ccc(F)c(F)c1F | 96% (active) | 74% (active) | 5% | 100% (active) | inactive | inactive | inactive | inactive
O=C(COc1ccc(Cl)c(Cl)c1)NCCCCCN1CCCN(C(=O)Nc2ccc(Cl)c(Cl)c2)CC1 | 7% | 29% | 3% | 93% (active) | inactive | inactive | inactive | inactive
Cc1ccc2nc(C)cc(NN=Cc3ccc(Cl)cc3)c2c1 | 35% | -9% | 6% | 102% (active) | inactive | inactive | inactive | inactive
O=c1n(CC2CCCCC2)c2cc(Cl)cc(OCCNc3ccncc3)c2n1CC1CCCCC1 | 64% (active) | 2% | -3% | 100% (active) | inactive | inactive | inactive | inactive
CCc1cn(CCS(C)(=O)=O)c2ccc(C(=O)N[C@@H](Cc3ccccc3)[C@H](O)CNC(C)(C)CCCC(C)C)cc12 | 96% (active) | 16% | -7% | 87% (active) | inactive | inactive | inactive | inactive
Cc1cccc2[nH]c(-c3cccc(-c4ccc(CNCc5ccc(S(C)(=O)=O)cc5)cc4)c3)nc12 | 98% (active) | 8% | 6% | 101% (active) | inactive | inactive | inactive | inactive
O=C(N[C@H]1CCN(Cc2ccc(OCCCN3CCCCC3)cc2)C1)c1ccc(Cl)c(Cl)c1 | 36% | 27% | 0% | 102% (active) | inactive | inactive | inactive | inactive
CCCc1ccccc1OCC(O)CN(C1CCCC1)C1CCCC1 (stereo not drawn) | 97% (active) | 49% | -7% | 97% (active) | inactive | inactive | inactive | inactive
Clc1ccc(-c2ccc(CNCCCN3CCCC3)cc2)cc1 | 21% | 47% | -5% | 91% (active) | inactive | inactive | inactive | inactive
CC1Cc2ccccc2N1S(=O)(=O)c1cccc(C(=O)Nc2nc(-c3ccccn3)cs2)c1 (stereo not drawn) | 77% (active) | 32% | -2% | 84% (active) | inactive | inactive | inactive | inactive
COCn1ncc2cc(-c3cccc(NC(=O)c4csc(NC(C)=O)n4)c3)ccc21 | 68% (active) | 0% | 7% | 89% (active) | inactive | inactive | inactive | inactive
CNCCNCc1cccc(-c2cccc(-c3nc4ccc(C(F)(F)F)cc4[nH]3)c2)c1 | 97% (active) | 22% | -2% | 100% (active) | inactive | inactive | inactive | inactive
CN1CCN(c2ccc(CNc3ccc4ncc(-c5ccc(OC(F)(F)F)cc5)n4n3)cc2)CC1 | 87% (active) | 13% | 0% | 94% (active) | inactive | inactive | inactive | inactive
CN(C)CCNCc1ccc(-c2ccc(-c3nc4ccc(F)cc4[nH]3)cc2)cc1 | 99% (active) | 8% | -4% | 101% (active) | inactive | inactive | inactive | inactive
Cc1cccc2[nH]c(-c3cccc(-c4ccc(C(=O)NCc5nccn5C)cc4)c3)nc12 | 9% | 18% | 1% | 100% (active) | inactive | inactive | inactive | inactive
CC(Cc1ccc(NC(=O)c2ccc(CNCCCCc3ccccc3)cc2)cc1)NCCc1cccc(Cl)c1 (stereo not drawn) | 96% (active) | 100% (active) | -1% | 100% (active) | inactive | inactive | inactive | inactive
Cc1cccc2[nH]c(-c3ccc(-c4cccc(NC(=O)NCc5ccc(F)cc5)c4)cc3)nc12 | 100% (active) | 82% (active) | -1% | 101% (active) | inactive | inactive | inactive | inactive
Cc1cc(NN=Cc2ccccc2)c2cc(C(F)(F)F)ccc2n1 | 97% (active) | 30% | -6% | 101% (active) | inactive | inactive | inactive | inactive
COc1cc(Nc2nccn3c(-c4ccsc4)cnc23)cc(OC)c1OC | 78% (active) | 26% | 3% | 93% (active) | inactive | inactive | inactive | inactive

Structure (SMILES) | growth inhibition [1] | inhibition [2] | inhibition [3] | growth inhibition [4] | outcome [5] | outcome [6] | outcome [7] | outcome [8]
Nc1nc2ccc(CN(C=O)c3ccc(C(=O)N[C@@H](CCC(=O)O)C(=O)O)cc3)cc2c(=O)[nH]1 | 94% (active) | -5% | 2% | 93% (active) | inactive | inactive | inactive | inactive
Cc1noc(C)c1CN1CCCN(c2ccc3c(c2)CCN(Cc2ccc(-c4ncc[nH]4)cc2)CC3)CC1 | 39% | 1% | 2% | 98% (active) | inactive | inactive | inactive | inactive
CCCNC[C@@H](O)[C@H](Cc1ccccc1)NC(=O)c1cc(NCC)cc(N2CCCC2=O)c1 | 76% (active) | -9% | 1% | 100% (active) | inactive | inactive | inactive | inactive
CN1CCN(CC(=O)Nc2cccc(-c3ccc(-c4nc5ccc(C(F)(F)F)cc5[nH]4)cc3)c2)CC1 | 94% (active) | 37% | -3% | 102% (active) | inactive | inactive | inactive | inactive
COc1cc(C)nc2ccc(NC(=O)Nc3cccc4ccccc34)cc12 | 48% | 27% | -3% | 91% (active) | inactive | inactive | inactive | inactive
Cc1ccc2nc(-c3ccccc3)cc(NN=Cc3cccnc3)c2c1 | 39% | 12% | 1% | 99% (active) | inactive | inactive | inactive | inactive
CCc1cc(NCc2ccncc2)nc(Nc2ccc(F)cc2)n1 | 17% | 8% | 0% | 92% (active) | inactive | inactive | inactive | inactive
COc1ccccc1CCNc1nc(C)cc(N[C@@H](Cc2ccccc2)C(=O)NCCCOC(C)C)n1 | 32% | 10% | -1% | 99% (active) | inactive | inactive | inactive | inactive
Cc1cccc2[nH]c(-c3ccc(-c4ccc(CNCc5cccc(N)c5)cc4)s3)nc12 | 78% (active) | 10% | -2% | 102% (active) | inactive | inactive | inactive | inactive
Cc1ccc(NC(=O)NC2CCN(c3ccnc4cc(Cl)ccc34)CC2)cc1 | 47% | 4% | -2% | 101% (active) | inactive | inactive | inactive | inactive
CC(C)(C)c1ccc(CN2CCC(CNC(=O)c3cc(-c4cccc(Cl)c4)cs3)C2)cc1 (stereo not drawn) | 83% (active) | 44% | 1% | 101% (active) | inactive | inactive | inactive | inactive
O=C(/C=C/c1ccc(Cl)c(Cl)c1)NCCCCCN1CCCN(C(=O)Nc2ccc(Cl)c(C(F)(F)F)c2)CC1 | 16% | 35% | 4% | 102% (active) | inactive | inactive | inactive | inactive
FC(F)(F)c1cccc(Nc2nc3nonc3nc2NC2C3CC4CC(C3)CC2C4)c1 (stereo not drawn) | 100% (active) | 72% (active) | -2% | 103% (active) | inactive | inactive | inactive | inactive
CCC(C)(C)n1c(C)cc2c3c(N)nc(N)nc3ccc21 | 85% (active) | 69% (active) | 1% | 97% (active) | inactive | inactive | inactive | inactive
O=C(Nc1ccc(Cl)cc1)N(CC1C[C@H]2CC[C@@H](C1)N2Cc1ccc(C(F)(F)F)cc1)c1ccc(N2CCOCC2)c(F)c1 (stereo partly drawn) | 36% | 31% | 0% | 85% (active) | inactive | inactive | inactive | inactive
Fc1cccc(Nc2nc(NCc3ccc4ccsc4c3)nc(Nc3cccc(F)c3)n2)c1 | 11% | -2% | -1% | 94% (active) | inactive | inactive | inactive | inactive
Cc1nn(C2CCS(=O)(=O)C2)c(C)c1C1Nc2ccccc2C(=O)N1Cc1ccc2c(c1)OCO2 (stereo not drawn) | 93% (active) | 7% | 2% | 98% (active) | inactive | inactive | inactive | inactive
O=C(Nc1ccc([N+](=O)[O-])cc1O)Nc1ccccc1Oc1ccccc1 | 1% | 45% | -8% | 92% (active) | inactive | inactive | inactive | inactive
CC(C)CNCc1ccc(-c2cccc(-c3nc4ccccc4[nH]3)c2)cc1 | 98% (active) | 53% (active) | -5% | 99% (active) | inactive | inactive | inactive | inactive
NCCNc1ccc([N+](=O)[O-])cc1C(=O)Nc1cccc(C(F)(F)F)c1 | 33% | 1% | 0% | 94% (active) | inactive | inactive | inactive | inactive
